Compound activity as filed in PubChem BioAssay.
In the library only some 10% were active in any assay of this set; here they are far more common.
G9a block: inhibitors of human histone lysine methyltransferase G9a; Q96KQ7; G9a H3K9 monomethylation, AlphaScreen, 2 h; Potency, µM (doses to about 102 µM), for inactives: top-dose activity, negative = inhibition, usual class: inhibitors; 350,000 compounds, 8.8% hits; further: potency means the concentration at half of the fitted maximal effect; on the % scale 0 is the no-effect control and ±100 the full control effect; nearly all actives have a fitted effect of over 75% in size
Target sequence (Q96KQ7 913-1193 limits assumed): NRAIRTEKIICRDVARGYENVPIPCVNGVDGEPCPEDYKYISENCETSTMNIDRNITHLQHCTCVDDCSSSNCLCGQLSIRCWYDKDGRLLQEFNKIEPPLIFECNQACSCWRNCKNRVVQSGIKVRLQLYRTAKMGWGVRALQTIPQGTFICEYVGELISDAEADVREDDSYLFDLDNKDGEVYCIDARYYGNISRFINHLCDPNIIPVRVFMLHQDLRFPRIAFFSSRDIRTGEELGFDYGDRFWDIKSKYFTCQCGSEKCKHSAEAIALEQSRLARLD
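Chemiluminescent proximity detection of H3K9 monomethylation, read after 10 min bead incubation in the dark. Reaction: 20 nM G9a, 500 nM biotin-H3K9 peptide, 20 uM SAM cofactor, 2 h, room temperature, following 15 min enzyme-compound preincubation.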
CtBP-E1A blk: inhibitors of CtBP/E1A interaction; AlphaScreen GST-E1A/His-CtBP binding, 1536-well; active compounds read low; activity change, % (no concentration beside the values); 340,000 compounds, 0.49% hits; AID 651724; in the data active means activity change below about -65%; inconclusive means mostly about -30% to -63%; further: on the % scale 0 is the no-effect control and ±100 the full control effect
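Homogeneous bead-based format: GST-tagged E1A captured on glutathione donor beads, His-tagged CtBP on nickel acceptor beads; compounds precede bead addition by 2 h at 37 °C.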
Six1-Eya2 blk: inhibitors of human Six1/Eya2 interaction | AlphaScreen GST-Six1/His-Eya2 binding, biochemical; active compounds read low | activity change, % (no concentration beside the values) | 360,000 compounds, 0.56% hits | Q15475+O00167 | AID 651725; in the data active means activity change below about -65%; inconclusive means mostly about -30% to -63%; further: on the % scale 0 is the no-effect control and ±100 the full control effect
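Compounds are tested against tagged Six1 and Eya2 proteins bridged by glutathione donor and nickel acceptor beads; after a one-hour incubation at 37 °C without light, AlphaScreen emission is recorded.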
HP1b chromo inh: HP1-beta chromodomain-methylated histone interaction inhibition; P83916; AlphaScreen HP1-beta / biotin-H3K9me3 peptide binding; Potency, µM (series often up to 114 µM), inactives show top-dose activity change, negative = inhibition, usual class: inhibitors; 390,000 compounds, 0.56% hits; further: potency means the concentration at half of the fitted maximal effect; nearly all actives have a fitted effect of over 70% in size
Target sequence (P83916 whole entry, looked up): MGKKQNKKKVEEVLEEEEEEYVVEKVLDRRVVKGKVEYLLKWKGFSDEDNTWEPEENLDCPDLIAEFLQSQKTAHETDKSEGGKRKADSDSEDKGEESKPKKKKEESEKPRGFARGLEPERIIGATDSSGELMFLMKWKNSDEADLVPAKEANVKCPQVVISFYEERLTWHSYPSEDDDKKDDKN
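AlphaScreen: HP1-beta (50 nM) preformed 30 min with biotin-H3(1-18)K9me3 peptide (50 nM) in PBS pH 7.4, 0.01% Tween-20. Compound added for 30 min at RT, then streptavidin donor/nickel chelate acceptor beads (10 ug/mL) for 30 min.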
JMJD2A Tudor: inhibitors of human JMJD2A Tudor domain; Potency, µM (titrated, usually from 114 µM), for the others: at the top dose activity change, negative = inhibition, actives largely listed as inhibitors; O75164; AID 504339; 390,000 compounds, 4.4% hits; AlphaScreen JMJD2A-Tudor / H3K4me3 peptide binding; further: potency means the concentration at half of the fitted maximal effect; on the % scale 0 is the no-effect control and ±100 the full control effect; nearly all actives have a fitted effect of over 50% in size
BAZ2B inh: inhibitors of human BAZ2B bromodomain. Q9UIF8. AlphaScreen BAZ2B-H3K14Ac peptide displacement. Potency, µM (top dose mostly 114 µM), without a hit: at the highest dose activity change, negative = inhibition, usual class: inhibitors. 360,000 compounds, 4.4% hits. AID 504333; further: potency means the concentration at half of the fitted maximal effect; on the % scale 0 is the no-effect control and ±100 the full control effect; nearly all actives have a fitted effect of over 60% in size
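Inhibition is scored as reduced AlphaScreen emission. The BAZ2B/b-H3(5-23)K14Ac complex (50 nM each) in PBS pH 7.4, 0.01% Tween-20 meets compound (up to 110 uM) for 30 min at RT before bead addition.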
* marks the source's active call; other numbers are inactive results; ? = inconclusive; . = no result given; [ ] = another dose, or the depositor's remark. Unless noted, the call rests on the fitted dose curve; in most records, active means well fitted inhibition curve with a large enough effect; inconclusive means small, poorly fitted or top-dose-only effect; inactive means no such curve, though single readings can be large or run the other way.

SMILES | G9a block | CtBP-E1A blk | Six1-Eya2 blk | HP1b chromo inh | JMJD2A Tudor | BAZ2B inh
COc1ccc(N2C(=O)/C(=C/c3ccc([N+](=O)[O-])cc3)C=C2c2ccccc2)cc1 | . | 2 | -1 | 3.2µM* | 2.8µM* | 2.2µM*
Cc1cc(NC(=O)C(C)Sc2nc(-c3ccccc3)cc(=O)[nH]2)no1 (centres undefined) | -2% | -12 | 2 | 6% | -13% | ?
CC(C)CCNC(=O)Cc1ccc(Nc2nc(=S)[nH]c3ccccc23)cc1 | 38% | 19 | -86* | 5% | -20% | -16%
S=c1[nH]nc(-c2ccc(Cl)cc2Cl)n1Cc1ccccc1 | ? | -11 | -16 | ? | 13µM* | -6%
N#C/C(=C\c1cccc(Br)c1)C(=O)N1CCCCC1 | ? | -2 | -3 | 15% | ? | 2%
CCN(CC)S(=O)(=O)c1ccc(NC(=O)COC(=O)CNS(=O)(=O)/C=C/c2ccccc2)cc1 | 15%[59 µM] | -81* | -14 | 16% | -14% | 31%
O=C(Nc1ccc2oc(-c3ccncc3)nc2c1)c1ccco1 | 40µM* | -10 | -17 | 68% | -30% | ?
COc1ccc(-c2csc(Nc3cccc(C)n3)n2)cc1 | -14% | -3 | 5 | -3% | -32% | -8%
O=C(NC(=S)Nc1nc(-c2ccc([N+](=O)[O-])cc2)cs1)c1ccco1 | 25µM* | -4 | -27 | -15% | -25% | -24%
CCOC(=O)c1ccc(NC(=O)c2nn(C)c3c2COc2ccccc2-3)cc1 | 14µM* | . | . | 17% | ? | ?
O=C(CSc1cn[nH]n1)Nc1ccccc1C(=O)O | 7.9µM* | 3 | 2 | 5% | 79µM* | -10%
CCOc1ccc(NS(=O)(=O)c2ccc(C(=O)N(C)CC(=O)Nc3ccc(C)cc3)cc2)cc1 | -23% | -3 | -8 | 23% | -18% | -9%
CN(CC(=O)Nc1cccc(C#N)c1)Cc1ccc(Cl)cc1 | 6% | 6 | 3 | 47% | 2% | 2%
O=c1[nH]c(SCc2ccccc2)ncc1S(=O)(=O)c1ccccc1 | . | . | . | 25% | -18% | .
c1ccc(NCCCNc2ccccc2)cc1 | ? | -14 | -18 | -32% | ? | 50µM*
COc1ccc(CN(Cc2ccco2)c2cnc(S(C)(=O)=O)nc2C(=O)Nc2ccc(C)c(Cl)c2)cc1 | ? | . | . | -2% | ? | ?
CC(CNCC1CCCO1)COc1cccc2ccccc12 (centres undefined) | ? | 14 | -3 | ? | 1.8µM* | ?
C=CCNc1nc2cc(-c3cccc(Cl)c3)sc2c(=O)n1C | . | 4 | 3 | . | . | .
C=C(C)CNC(=S)Nc1sc2c(c1C(=O)OCC)CC(C)(C)OC2 | 14µM* | 4 | 0 | -36% | ? | 9%
Cc1ccc2nc(SCC(=O)c3ccc4c(c3)NC(=O)CO4)[nH]c2c1 | . | 0 | 0 | 20% | -4% | -3%
N#Cc1ccc(C(=O)N(Cc2ccco2)Cc2cccs2)cc1 | . | . | . | 10%[57 µM] | -28%[57.1 µM] | .
C/C(=N\NC(=S)Nc1cccc(C)c1)c1cc2ccccc2o1 | 35µM* | 15 | -16 | ? | 25µM* | ?
COc1cc(/C=N/n2c(C)nnc2C)cc(OC)c1OC | -5% | 1 | -6 | 49% | 17% | -4%
CCN1CCN(c2ccc(S(=O)(=O)N3CCCCC3)cc2NC(=O)c2cccc(C)c2[N+](=O)[O-])CC1 | 50µM* | -18 | -3 | -2% | -34% | -35%
OCCCCCNc1ncnc2ccccc12 | 28%[59 µM] | 2 | 4 | 43% | 1% | -3%
SMILES | G9a block | CtBP-E1A blk | Six1-Eya2 blk | HP1b chromo inh | JMJD2A Tudor | BAZ2B inh
Cc1cc(C)cc(NC(=O)Nc2nnc(N(C)C3CCCCC3)s2)c1 | 1%[59 µM] | . | . | 25% | -16% | -27%
COc1ccc(-c2ccc(NC(=O)c3ccc(Br)o3)cc2)nn1 | 45µM* | -5 | -1 | -5% | -35% | -27%
COc1ccc(/C=N/NC(=O)CNC(=O)COc2ccccc2)cc1 | 6%[59 µM] | 2 | 3 | 6% | -6% | 9%
COc1cccc(-c2cnc(C(O)c3c(C)ccc4ccccc34)[nH]2)c1 (centres undefined) | . | -11 | -10 | . | . | .
Cc1ccc(/C=N/n2c(-c3ccncc3)n[nH]c2=S)o1 | . | 1 | 8 | 28% | 7.1µM* | ?
CCc1ccc(Nc2n[n+](-c3ccccc3)c(-c3ccc(OC)c(Br)c3)s2)cc1 | 35µM* | . | -12 | 19% | -33% | ?
CCc1ccccc1NC(=O)CC(c1ccc(F)cc1)N1Cc2ccccc2C1=O (centres undefined) | 0%[59 µM] | . | . | 45% | -15% | -12%
CCOC(=O)c1c(NC(=O)C2C3CCC(O3)C2C(=O)O)sc(C)c1-c1ccc(F)cc1 (centres undefined) | . | 0 | -5 | 27% | -2% | 8%
CCOc1ccc(C(=O)NCCn2cc(SCC(=O)Nc3cc(C)on3)c3ccccc32)cc1 | -7%[59 µM] | -1 | -3 | 19% | -19% | 79µM*
COc1ccc(NC(=O)CSc2nc(-c3ccco3)nc3cc(=O)[nH]n23)cc1Cl | 8% | -14 | -22 | -3% | 45µM* | 79µM*
O=C(NCCc1ccccc1)/C(=C\c1ccc([N+](=O)[O-])cc1)NC(=O)c1ccco1 | 40µM* | 0 | -5 | 25% | -15% | -24%
Nc1[nH]c(C(=O)c2ccccc2)c(-c2ccccc2C(F)(F)F)c1C(=O)NCc1ccc(F)cc1 | . | -7 | -5 | . | . | .
CCOc1cc(OCC)cc(C(=O)N2CCC[C@H]2C(=O)N2CCC[C@H]2C(=O)NCc2ccc(F)cc2F)c1 | . | 5 | -2 | . | . | .
Cc1cc(/C=N/Nc2ccc([N+](=O)[O-])cn2)c(C)n1-c1ccc(C(=O)O)cc1 | 50µM* | -13 | ? | -36% | ? | 50µM*
CC1CCCN(c2cc3c(cc2F)c(=O)c(S(=O)(=O)c2cccc(Cl)c2)cn3C)C1 (centres undefined) | 3%[59 µM] | . | . | 15% | 2% | 2%
